Compound activity as filed in PubChem BioAssay.
VLA-4 inh – inhibition in human VLA-4 binding assay, primary screen, VLA-4 allosteric modulator project, MLPCN library, flow cytometry, VLA-4 expressing cells | ligand binding flow cytometry | 330,000 tested, 0.2% active | inhibition, % (about 7 µM as worked out from the volumes in the protocol) | Integrin alpha-4 (Homo sapiens), P13612; in the data active means inhibition above about 50%
GASC-1 inh – inhibitors of GASC-1 histone demethylase, primary screen, biochemical, fluorescence, DELFIA europium; 330,000 tested, 0.069% active; GST-JMJD2C(1-420) H3K9me3 demethylation; inhibition, % at 2.35 µM; Lysine-specific demethylase 4C (Homo sapiens), Q9H3R0; AID 2099, 2009;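 active means more than half of a compound's replicate wells show inhibition beyond 50%, single wells judged on their own value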;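 further: signal counts dimethyl H3K9 product captured on neutravidin plate; 0% = median of DMSO wells and 100% = 0.3 times that DMSO median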
Target sequence (Q9H3R0 1-420 limits assumed): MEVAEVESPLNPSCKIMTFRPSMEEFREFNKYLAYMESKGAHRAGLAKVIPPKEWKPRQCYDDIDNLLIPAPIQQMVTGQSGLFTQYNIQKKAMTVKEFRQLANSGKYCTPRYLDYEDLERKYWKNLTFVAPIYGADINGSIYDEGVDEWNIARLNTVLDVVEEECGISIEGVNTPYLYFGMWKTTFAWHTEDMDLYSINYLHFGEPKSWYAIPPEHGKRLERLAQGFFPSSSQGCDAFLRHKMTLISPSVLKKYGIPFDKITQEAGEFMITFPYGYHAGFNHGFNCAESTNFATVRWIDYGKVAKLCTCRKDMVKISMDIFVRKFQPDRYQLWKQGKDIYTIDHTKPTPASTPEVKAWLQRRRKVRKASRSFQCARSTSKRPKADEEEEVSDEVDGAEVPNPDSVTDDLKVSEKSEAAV
GRK2 aptamer HTS – compounds blocking aptamer binding on GRK2 – biochemical, human GRK2, bead flow cytometry, HTS, primary screen | Beta-adrenergic receptor kinase 1 (Homo sapiens), P25098 | FAM-aptamer displacement from GRK2 | inhibition of aptamer binding, % at 10 µM | 330,000 tested, 0.59% active;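 active means inhibition of aptamer binding above 40%, roughly 3 SD of noise, on plates passing a quality check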;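 further: median bead fluorescence of bound FAM aptamer so fluorescent compounds give negative values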
DSG3 Ab inh – inhibitors of pemphigus antibody binding to DSG3, primary screen, biochemical, bead-based, flow cytometry, scFv-GFP. binding (percent of control), % at 10 µM. 310,000 tested, 0.48% active. Desmoglein-3 (Homo sapiens), P32926. DSG3-coupled beads, scFv-anti-DSG3-GFP binding; active compounds read low;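 active means binding more than 3 SD below its plate's average and above zero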;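 further: hits lower antibody fragment binding to DSG3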
PREPL inh – PREPL enzyme inhibitors, primary screen, biochemical, fluorescence polarization; Prolyl endopeptidase-like (Homo sapiens), Q4J6C6; recombinant PREPL, fluorescence polarization activity-based probe; inhibition, % at 5.96 µM; 320,000 tested, 0.68% active; AID 2751, 2010; in the data active means inhibition above about 43%;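 further: 0% = enzyme with DMSO and 100% = wells lacking enzyme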
* = called active by the depositor; ? = inconclusive; . = not tested or not shown. Shown are actives, neighbours in structure and some others; about 1.6% of the full set was active somewhere.

SMILES	VLA-4 inh	GASC-1 inh	GRK2 aptamer HTS	DSG3 Ab inh	PREPL inh
CN(C)C(=O)CCc1ccc2c3c([nH]c2c1)[C@]1(C)[C@@H](C(=O)N2CCCCC2)C[C@H](CC(=O)NC(C)(C)C)C(=O)N1CC3	.	.	0	106	.
CC[C@]12c3[nH]c4ccccc4c3CCN1C(=O)C(CC(=O)NCCCN(C)C)C[C@@H]2C(=O)N1CCN(C(=O)c2ccco2)CC1 (stereo partly drawn)	2	6	0	97	12
COc1ccc(N(C)C(=O)CCC(=O)Nc2ccc3nc(N4CCOCC4)cc(C)c3c2)c(OC)c1	-12	5	1	89*	28
Cc1ccc(C(=O)/C=C/C(=O)c2ccc(C)cc2)cc1	69*	-3	2	110	-12
COc1ccccc1CN1C(=O)C2CC=CCC2C1=O (stereo not drawn)	2	-3	0	91	16
Cc1ccc(-n2[nH]c(C)c(C=Nc3ccc4[nH]c(=O)[nH]c4c3)c2=O)cc1	-6	-1	0	99	32
O=S(=O)(c1ccccc1)N1CCN(CC(O)COc2ccc3c(c2)CCC3)CC1 (stereo not drawn)	12	-1	1	79*	-3
CCCC(=O)N(CCN1CCOCC1)c1nc2c(OCC)cccc2s1	-14	-6	0	102	-1
COCCn1nnnc1CN(CCc1ccccc1)Cc1cc2cc(OC)ccc2[nH]c1=O	2	-8	0	97	54*
CSCCC(NS(=O)(=O)c1ccc(Cl)cc1)C(=O)N1CCN(c2ccccc2)CC1 (stereo not drawn)	.	.	.	-2.0*	.
COC(=O)CCC(=O)OC1(C)C(=O)C=C2C=C(c3ccsc3)OC=C2C1=O (stereo not drawn)	-14	5	8	43*	6
CC(C)Cn1c(C23CC4CC(CC(C4)C2)C3)n[nH]c1=S	-13	-11	6	130	13
COCCn1c(=NC(=O)/C=C/c2ccccc2Cl)sc2cc(NC(C)=O)ccc21	-5	-3	0	101	6
CCN(CC)C(=O)CSc1nnnn1-c1ccc(F)c(Cl)c1	-6	17	0	98	-7
O=C(Cn1nc(CNc2ccc(Cl)cc2)[n+]2c1CCCCC2)c1ccc(Br)cc1	3	-28	0	152	39
COc1ccc(C2CC(=O)C(C(c3ccc(O)cc3)C3C(=O)CC(c4ccc(OC)cc4)CC3=O)C(=O)C2)cc1 (stereo not drawn)	0	14	52*	.	12
COc1ccc(NC(=O)c2ccc3c(c2)C(=O)N(Cc2ccncc2)C3=O)cc1S(N)(=O)=O	4	3	6	69*	-4
CC(C)CNC(=O)C(=O)NCc1ccccn1	2	-13	1	15*	1
CCOc1cccc(/C=N/Nc2nc(N3CCCC3)nc(N3CCCC3)n2)c1O	-7	1	1	88	50*
O=C(CC1NCCNC1=O)NC1Cc2ccccc2C1 (stereo not drawn)	8	2	2	89	6
Cc1cc(C)n(CCN(C)C(=O)C2CCC(=O)N(CCc3cccc(F)c3)C2)n1 (stereo not drawn)	-96	-11	0	103	6
O=C(Nc1ccc(-c2nc3ccccc3s2)cc1)C1=COCCO1	9	-4	48*	96	0
O=C(O)c1ccc(NS(=O)(=O)/C=C/c2ccccc2)cc1	13	8	55*	.	17
CCC(=O)c1ccc(OCC(=O)Nc2ccc3c(c2)OCCO3)cc1	-8	11	12	-3.4*	-15
c1ccc2c(-c3[nH]ncc3CNCCCn3ncc4ccccc43)cccc2c1	-6	4	0	115	-21
SMILES	VLA-4 inh	GASC-1 inh	GRK2 aptamer HTS	DSG3 Ab inh	PREPL inh
NC(=O)c1ccc[n+](Cc2ccccc2)c1	1	7	80*	95	23
CCN1C(=O)C(C(=O)Nc2ccc(OC)cc2)C2CC1(C)Oc1ccccc12 (stereo not drawn)	0	54*	1	106	-2
Cc1ccc([C@H]2N[C@]3(CCCN(Cc4ccccc4)C3=O)[C@H]3C(=O)N(C)C(=O)[C@@H]23)cc1	.	.	.	103	.
Cc1noc(C)c1NC(=O)N(C)C[C@H]1Oc2ccc(NC(=O)Cn3cnnn3)cc2C(=O)N([C@H](C)CO)C[C@@H]1C	-8	66*	0	93	-5
C[C@H]1CN(CCc2ccccc2)C(=O)[C@@H]1CC(=O)NCc1ccccc1	-8	61*	3	105	5
CCCn1c(C)nc2c(c1=O)c1nc3ccccc3nc1n2-c1ccccc1	.	.	.	88*	.
CN(C(=O)COC(=O)c1ccc(-c2ccc(O)cc2)cc1)C1CCS(=O)(=O)C1 (stereo not drawn)	0	-5	4	70*	-1
NS(=O)(=O)c1ccc(CCNC(=O)CSc2ccccc2)cc1	-4	51*	1	?	9
O=C(NC(=S)NCc1ccccc1)C1CC1	16	-10	1	25*	-2
Cn1c(=O)[nH]c(=O)c2c1nc(N1CCCCCC1)n2CCOc1ccccc1	1	-4	0	100	15
CC(C)Oc1ccc(CCN=C(N)N=C(N)N)cc1Cl	-4	0	0	105	7
CCOc1ccc(NS(=O)(=O)c2ccc(C(=O)NCC(c3ccco3)N3CCCCC3)cc2)cc1 (stereo not drawn)	.	.	.	99	.
CCN(CC)C(=O)[C@H]1C[C@H](CC(=O)NC(C)(C)C)C(=O)N2CCc3c([nH]c4cc(CCC(=O)N(C)C)ccc34)[C@]12C	.	.	50*	106	.
CCn1ncc(N2CCOCC2)c(Cl)c1=O	12	5	0	98	4
COc1ccc(N(CC(=O)Nc2ccc(OC)c(Cl)c2)S(=O)(=O)c2c(C)noc2C)cc1	17	-7	2	102	6
CC(=O)Nc1ccc(C=NN=C2c3ccccc3-c3ccccc32)cc1	.	.	.	98	.
c1cc2c3c(cccc3c1)NC1(CCCCC1)N2	-31	0	0	89	20
Cc1ccc(NC(=O)CN2C(=O)NC(Cc3ccccc3)C2=O)c(Br)c1 (stereo not drawn)	10	-17	0	105	-5
O=C(NCc1cccnc1)C1CCN(S(=O)(=O)c2cc([N+](=O)[O-])ccc2Cl)CC1	2	-3	0	95	19
Cc1ccccc1N=CC=C1OC(C)(C)C(C)(C)O1	8	-1	54*	107	6
COC(=O)Nc1ccc(Cn2cc(C(F)(F)F)ccc2=O)cc1	12	16	0	111	16
Cc1ccc(SCCc2ccc(C)nc2)cc1	8	2	2	109	3
